Most compounds without a hit are left out; they make up all but 1.8% or so of the library.
TrxR1 inh = qHTS Assay for Inhibitors of Mammalian Selenoprotein Thioredoxin Reductase 1 (TrxR1): qHTS; AID 588453, 2011; recombinant rTrxR1, NADPH fluorescence consumption, selenite substrate; Thioredoxin reductase 1, cytoplasmic (Rattus norvegicus), O89049; Potency, µM (titrated, usually from 114 µM), usual class: inhibitors; actives 1% (n = 390,000); note: nearly all actives have a fitted effect of over 65% in size
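Rat TrxR1 (90 nM in the dispensed reagent) was pre-reduced with 400 uM NADPH for 5 min at room temperature, then incubated with compound for 15 min. After 400 uM selenite was added, NADPH fluorescence (Ex 340/Em 450 nm) was followed for 8 min.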
TrxR1 substrate = qHTS Assay for Substrates of Mammalian Selenoprotein Thioredoxin Reductase 1 (TrxR1): qHTS. AID 588456, 2011. Potency, µM (top dose mostly 114 µM). purified TrxR1 substrate turnover, NADPH consumption readout. actives 0.01% (n = 390,000); note: nearly all actives have a fitted effect of over 50% in size
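Rat TrxR1, dispensed at 90 nM, was prereduced with 400 uM NADPH (final) for 5 min at ~22 deg C, then incubated with compound 15 min before 400 uM selenite. A first-read NADPH fluorescence drop versus no-compound background flagged substrates.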
VDR inh = Inhibitors of the vitamin D receptor (VDR): qHTS. Vitamin D3 receptor (Homo sapiens), P11473. VDR-SRC2-3 peptide fluorescence polarization, 2 h. Potency, µM, usual class: inhibitors. actives 0.93% (n = 400,000). AID 504847, 2011
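The screen uses fluorescence polarization to detect compounds that interfere with recruitment of the SRC2-3 coactivator peptide to VDR; plates are read after 2 h at room temperature.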
GCN5L2 inh-1 = qHTS Assay for Inhibitors of GCN5L2; GCN5L2 HAT assay, ThioGlo1 CoA-SH fluorescence; actives 0.21% (n = 390,000); AID 504327, 2011; Histone acetyltransferase KAT2A (Homo sapiens), Q92830; Potency, µM (top dose mostly 58.9 µM), hits mostly inhibitors
Target sequence (Q92830 whole entry, looked up): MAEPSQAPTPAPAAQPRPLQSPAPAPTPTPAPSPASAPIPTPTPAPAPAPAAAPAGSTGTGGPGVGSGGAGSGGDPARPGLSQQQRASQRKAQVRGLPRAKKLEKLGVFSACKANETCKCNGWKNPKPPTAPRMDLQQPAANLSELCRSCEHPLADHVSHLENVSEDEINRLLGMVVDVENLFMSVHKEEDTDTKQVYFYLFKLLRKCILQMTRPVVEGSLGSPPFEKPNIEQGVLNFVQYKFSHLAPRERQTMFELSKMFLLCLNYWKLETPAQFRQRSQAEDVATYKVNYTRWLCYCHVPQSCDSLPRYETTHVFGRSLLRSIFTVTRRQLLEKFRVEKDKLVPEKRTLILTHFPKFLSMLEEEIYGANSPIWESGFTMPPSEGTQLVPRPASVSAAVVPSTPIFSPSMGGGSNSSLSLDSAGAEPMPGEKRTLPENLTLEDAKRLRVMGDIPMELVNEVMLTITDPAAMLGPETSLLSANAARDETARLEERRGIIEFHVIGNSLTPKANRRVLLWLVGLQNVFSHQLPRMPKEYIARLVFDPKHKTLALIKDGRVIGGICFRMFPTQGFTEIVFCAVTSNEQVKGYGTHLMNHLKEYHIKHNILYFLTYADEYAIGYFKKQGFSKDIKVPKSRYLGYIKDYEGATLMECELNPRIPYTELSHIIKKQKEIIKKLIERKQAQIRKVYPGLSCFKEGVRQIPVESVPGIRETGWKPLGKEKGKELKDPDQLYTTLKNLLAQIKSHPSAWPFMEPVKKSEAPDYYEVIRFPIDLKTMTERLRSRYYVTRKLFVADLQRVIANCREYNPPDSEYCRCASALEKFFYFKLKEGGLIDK
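ThioGlo1-coupled HAT assay: 20nM GCN5L2, 70uM acetyl-CoA, 75uM H3(1-25) peptide, pH 7.5. Fluorescence read at 340/540nm at start and after 20 min at room temperature.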
GCN5L2 inh-2 = qHTS Assay for Inhibitors of GCN5L2: Hit confirmation; shares compounds with GCN5L2 inh-1; GCN5L2 HAT, ThioGlo1 CoA fluorescence, 20 min; actives 70% (n = 140); Potency, µM, most hits filed as inhibitors; AID 588347, 2011
VDR inh confirm = qHTS for Inhibitors of the vitamin D receptor (VDR): Hit Validation in Primary Screen; shares compounds with VDR inh; VDR-coactivator inhibition assay, qHTS confirmation; Potency, µM, actives largely listed as inhibitors; actives 89% (n = 840)
VDR FP = qHTS for Inhibitors of the vitamin D receptor (VDR): Hit Validation using a Fluorescein Assay; Potency, µM (highest dose often 57.1 µM), most hits filed as inhibitors; actives 48% (n = 840); shares compounds with VDR inh; AID 602200, 2012; VDR-coactivator binding, fluorescein fluorescence polarization
VDR bla reporter = qHTS for Inhibitors of the vitamin D receptor (VDR): Hit Validation using a Beta-Lactamase Assay; Potency, µM (doses to about 46.1 µM), actives largely listed as inhibitors; shares compounds with VDR inh; AID 602202, 2012; VDR beta-lactamase reporter cells, FRET ratio; cells co-treated with VDR agonist LG190178; actives 23% (n = 840)
VDR viability = qHTS for Inhibitors of the vitamin D receptor (VDR): Hit Validation using a Cytotoxicity Assay; shares compounds with VDR inh; cytotoxicity counter-screen, cell viability, qHTS; Potency, µM (top dose mostly 48.3 µM), actives largely listed as cytotoxic; actives 18% (n = 840); note: nearly all actives have a fitted effect of over 75% in size
Hits are given with their value; – = inactive; ? = inconclusive; · = no result given; [ ] = remark or other dose. Calls come from the whole dose curve; as a rule, active = well fitted curve in the direction sought with a large enough effect; inconclusive = small, poorly fitted or top-dose-only effect, or another doubt; inactive = no such curve, though single readings can be large; an effect the other way counts as inactive or inconclusive.

SMILES	TrxR1 inh	TrxR1 substrate	VDR inh	GCN5L2 inh-1	VDR inh confirm	VDR FP	VDR bla reporter	VDR viability	others
COc1cc(/C=C2\C(=O)ON=C2c2ccc(Cl)cc2)ccc1O	20µM	–	?	·	7.1	?	?	–
CCOC(=O)C1=C(Cc2ccc(Cl)cc2)C(=O)c2ccccc2C1=O	10µM	–	6.31µM	–	1.78	?	23.1µM	?
O=C(NCCc1ccccc1)c1ccc2nc(-c3ccco3)c(-c3ccco3)nc2c1	3.2µM	–	?	?	3.5	8.9µM	–	–
CCOc1ccc(/C=C/C(=O)Nc2sc3c(c2C(=O)OC)CCCC3)cc1	–	–	–	–	·	·	·	·
Cc1[nH]n(-c2ncc(-c3ccc(Cl)cc3)s2)c(=O)c1C(c1ccc(Cl)cc1)C(C#N)C#N (configuration not stated)	11µM	–	50µM	–	8.4	7.9µM	–	–
O=C(CCN1CCN(c2ccccc2F)CC1)c1ccc(Br)cc1	0.282µM	–	17.8µM	–	16.8	?	?	?
COC(=O)c1ccc(C(=O)OC)c(NC(=O)C2CC2)c1	–	–	–	–	·	·	·	·
CN(C)c1ccc(C(=C2c3ccccc3-c3ccccc32)c2ccc(N(C)C)cc2)cc1	–	–	·	·	·	·	·	·
N[C@H]1CCN(O)C1=O	·	·	–	–	·	·	·	·
COc1cc(/C=C2\CCc3c2nc2ccccc2c3C(=O)O)cc(OC)c1OC	–	–	–	13µM	·	·	·	·	GCN5L2 inh-2=20
O=C(/C=C/c1ccccc1)Nc1cccc(S(=O)(=O)Nc2ccccc2F)c1	–	–	11µM	?	4.2	?	–	?	GCN5L2 inh-2=?
O=C(O)c1ccc(-n2cccc2/C=C2/NC(=O)N(c3cccc(Cl)c3)C2=O)cc1	?	–	–	?	·	·	·	·	GCN5L2 inh-2=?
Cn1c(SCc2ccc(Cl)cc2)nnc1-c1ccc(NC(=O)CCc2ccccc2)cc1	–	–	·	·	·	·	·	·
Cc1ccc(CC(=O)NNC(=O)c2ccncc2)cc1C	–	–	79.4µM	–	26.7	28.2µM	–	–
CC1=C/C(=C\c2ccc(N(C)C)cc2)c2ccccc21	–	–	·	·	·	·	·	·
Cc1[nH][nH]c(=O)c1C(c1ccc(-c2ccc(C(=O)O)cc2)o1)c1c(C)[nH][nH]c1=O	–	–	?	?	·	·	·	·
O=C(O)CC[C@H](NC(=O)c1ccccc1C(=O)O)C(=O)O	–	·	·	·	·	·	·	·
CCOC(=O)N1CCN(/[N+]([O-])=N/Oc2ccc(C(F)(F)F)cc2[N+](=O)[O-])CC1	–	–	·	·	·	·	·	·
CCc1ccc([C@@H]2CC=C(C(=O)O)[C@H](c3ccc(C(C)(C)C)cc3)N2S(=O)(=O)c2ccc(C)cc2)cc1	–	–	–	18µM	·	·	·	·	GCN5L2 inh-2=18
N=C1/C(=C/c2ccc(-c3cccc(C(=O)O)c3)o2)C(=O)N=C2SC=C(c3ccccc3)N12	?	–	–	22µM	·	·	·	·	GCN5L2 inh-2=16
CCOC(=O)C1=C(C)N=C2c3ccccc3C(=O)C2C1c1ccc(Cl)cc1 (configuration not stated)	–	–	–	–	·	·	·	·
O=C(/C=C/c1ccccc1)CC(O)(c1ccccc1)C(F)(F)F (configuration not stated)	?	–	–	–	·	·	·	·
O=C(CCS(=O)(=O)c1nc(-c2cccs2)cc(C(F)(F)F)n1)Nc1cc(Br)ccc1O	14.1µM	–	11.2µM	–	3.16	3.55µM	–	?
O=C(CCN1CCOCC1)c1ccc(Br)cc1	0.447µM	–	22.4µM	–	23.8	?	?	?
CCN(CC)S(=O)(=O)c1ccc(O)c(NS(=O)(=O)c2ccccc2F)c1	–	–	79µM	–	17	–	–	–
SMILES	TrxR1 inh	TrxR1 substrate	VDR inh	GCN5L2 inh-1	VDR inh confirm	VDR FP	VDR bla reporter	VDR viability	others
S=C1NCN(Cc2ccco2)CN1	–	–	–	–	·	·	·	·
Cc1ccc(S(=O)(=O)N2[C@@H](c3ccc(C(C)(C)C)cc3)C(C(=O)O)=CC[C@H]2c2ccc(C(C)C)cc2)cc1	?	–	–	14µM	·	·	·	·	GCN5L2 inh-2=13
Cc1cc(S(=O)(=O)N2CCOCC2)ccc1OCC(=O)NCc1ccco1	–	–	–	–	·	·	·	·
CCOc1ccc(/C=C/C(=O)Nc2sc3c(c2C(=O)OC)C(C(=O)OC)CC3)cc1 (configuration not stated)	–	–	22µM	?	?	3.5µM	13µM	?
COC(=O)C1=C(C)N(c2ccc(C(=O)OC)cc2)C(=O)C1	–	–	–	–	·	·	·	·
Cc1nc(Sc2nnnn2C2CC2)c2c(-c3ccccc3)csc2n1	–	–	·	·	·	·	·	·
COc1ccc(S(=O)(=O)N2CCN(C(=O)c3cc4c(s3)CCC4)CC2)cc1	–	–	–	16µM	·	·	·	·	GCN5L2 inh-2=18
CC1=NOC(=O)/C1=C\c1ccc(-c2cc(Cl)ccc2Cl)o1	16µM	–	20µM	–	3	?	?	?
COC(=O)c1sccc1NC(=O)CC1C(=O)NCCN1C(=O)c1c(F)cccc1Cl (configuration not stated)	–	–	–	?	·	·	·	·	GCN5L2 inh-2=?
CCN(CC)c1ccc(NC(=O)c2ccccc2Br)cc1S(=O)(=O)Nc1ccccc1OC	–	–	22µM	?	3	2.8µM	–	–
COc1cc(C2C3CN(C)CC=C3C(C#N)=C(N)C2(C#N)C#N)ccc1OC(C)C (configuration not stated)	?	–	–	–	·	·	·	·
NC(=O)COc1ccc(C(=O)/C=C2/C(=O)Nc3ccccc32)cc1	?	–	?	–	?	?	–	–
CC1=NNC(=O)/C1=C\c1cn(-c2ccccc2)nc1-c1cccs1	–	–	10µM	–	3.8	?	16µM	9.2µM
CO[C@@H]1C[C@H](O[C@H]2[C@@H](C)[C@H](O[C@@H]3O[C@@H](C)C[C@@H](N(C)C)[C@@H]3OC(C)=O)[C@H](C)C[C@]3(CO3)C(=O)[C@H](C)[C@H](OC(C)=O)[C@H](C)[C@H](C)OC(=O)[C@@H]2C)O[C@H](C)[C@@H]1OC(C)=O	·	·	–	–	·	·	·	·
CC(=O)NC1=CC(=O)c2nonc2C1=O	?	7.1µM	56µM	·	2.5	2.5µM	2.9µM	3.8µM
O=C1Nc2ccccc2/C1=C/C(=O)c1cccs1	–	–	?	–	11	10µM	?	–
CN(C)S(=O)(=O)c1ccc2[nH]cc(/C=C/c3nc4ccccc4c(=O)n3-c3ccccc3)c2c1	–	–	–	–	·	·	·	·

From PubChem
